In PubChem BioAssay AID1159580 (chemical genetic matrix, 2015) one finds normalized growth data, which are given here for three compounds.

SMILES strings stand for the structures. Hit rate of the full screen: of about 5,500 compounds, about 2,000 (36%) were called active. Another 18% or so got no clear call; they are omitted. This is one part of the list. A number with no mark means an inactive call. No stated cut-off is given here; in the data, active means normalized growth mostly below about 0.91 (no sharp cut-off); inconclusive means no clear call, values can overlap the other calls; inactive means mostly above about 0.92.

The nature of the experiment: chemical genetic growth profiling, strain panel (AID 1159580).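 Further: tested at 20 µM; growth read once vehicle control cultures reached saturation at 30 °C; 1 = growth at the plate median or of vehicle wells; lower values mean less growth of the strain.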 To be noted: S. cerevisiae deletion strains, growth OD.
Where [1] appears, read: locus YAL040C, strain CLN3, hits give low values.
[2] abbreviates: locus YCL061C, strain MRC1 (second series), hits give low values.
The mark [3] stands for this setting: locus YDR363W, strain ESC2, hits give low values.
Where [4] appears, read: locus YER002W, strain NOP16, hits give low values.
Setting [5] is: locus YMR307W, strain GAS1, hits give low values.
[6] abbreviates: locus YNL175C, strain NOP13, hits give low values.
[7] abbreviates: locus YNL197C, strain WHI3, hits give low values.
Where [8] appears, read: locus YNL224C, strain SQS1, hits give low values.
The mark [9] stands for this setting: locus YOR083W, strain WHI5 (second series), hits give low values.
Where [10] appears, read: locus YPL055C, strain LGE1, hits give low values.
[11] abbreviates: locus YGR229C, strain SMI1, hits give low values.
Where [12] appears, read: locus YJR075W, strain HOC1, hits give low values.
Setting [13] is: locus YNL128W, strain TEP1, hits give low values.
[14] abbreviates: locus YNL153C, strain GIM3, hits give low values.
[15] abbreviates: locus YPL241C, strain CIN2, hits give low values.

`C=CCN1C[C@@H](C)N([C@H](c2ccc(C(=O)N(CC)CC)cc2)c2cccc(OC)c2)C[C@@H]1C`: the normalized growth runs as follows: under setting [1], 1.04; under setting [2], 1; under setting [3], 0.992; under setting [4], 0.999; under setting [5], 1.03; under setting [6], 0.995. Moreover, the normalized growth under setting [7] was 1.01, the normalized growth under setting [8] is 1.02, the normalized growth under setting [9] is 1.02 and the normalized growth under setting [10] was 1.01.

Regarding `CP(=O)(O)C1=CCNCC1`, the normalized growth runs as follows: (locus YAL013W, strain DEP1, hits give low values) 1.03; under setting [1], 1; under setting [2], 1; under setting [3], 0.997; under setting [4], 0.997; under setting [11], 1.02. Besides, the normalized growth is, setting by setting: under setting [12], 1.01; under setting [5], 1; under setting [13], 0.996; under setting [14], 0.999; under setting [6], 1.01; under setting [7], 1.02. Moreover, the normalized growth reads like this: under setting [8], 1.01; (locus YNL322C, strain KRE1, hits give low values) 1.01; under setting [9], 0.987; under setting [15], 1.

Take `O=c1onc2cnc3ccccc3n12`: the normalized growth runs as follows: under setting [1], 0.984; under setting [2], 0.983; under setting [3], 0.893; under setting [4], 1; under setting [11], 0.939; under setting [12], 0.958. The normalized growth under setting [5] is 0.977; the normalized growth under setting [13] was 0.967; the normalized growth under setting [14] is 0.777 (active); the normalized growth under setting [6] is 0.999; the normalized growth under setting [7] is 0.989; the normalized growth under setting [8] is 0.987. In addition, the normalized growth is 0.961 under setting [9], 0.801 (active) under setting [10] and 0.999 under setting [15].
